HT1080-NT tox: qHTS for induction of synthetic lethality in tumor cells producing 2HG: qHTS for the HT-1080-NT fibrosarcoma cell line; HT-1080-NT fibrosarcoma viability, CellTiter-Glo ATP luminescence, 48 h; Potency, µM (top dose mostly 46.1 µM), actives largely listed as cytotoxic; hit rate 1.6% among 360,000; AID 686970, 2013;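 further: NT is the 2HG producing partner of a matched IDH1 knockdown line; nearly all actives have a fitted effect of over 55% in size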
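HT-1080-NT; 750 cells/well; 5% FBS RPMI; 48 h compound, 37 degrees C; CellTiter-Glo luminescence; curve fitting and curve-class assignment.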
TDP1 cell noCPT: qHTS for Inhibitors of human tyrosyl-DNA phosphodiesterase 1 (TDP1): qHTS in cells in absence of CPT. DT40 Tdp1-/- hTDP1 cells, no CPT, ATP luminescence, 48 h. Potency, µM (titrated, usually from 46.2 µM), usual class: inhibitors. hit rate 15% among 420,000. AID 686978, 2013; further: nearly all actives have a fitted effect of over 55% in size
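No-CPT arm: Tdp1-/-;hTDP1 DT40 cells (400/well) plus compounds, incubated ≥48 hr at 37 °C. Readout CellTiter-Glo luminescence.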
TDP1 cell CPT: qHTS for Inhibitors of human tyrosyl-DNA phosphodiesterase 1 (TDP1): qHTS in cells in presence of CPT; Potency, µM (series often up to 46.2 µM), actives largely listed as inhibitors; hit rate 12% among 420,000; AID 686979, 2013; chicken DT40 Tdp1-/-;hTDP1 cells + 20 nM CPT, ATP luminescence, 48 h; further: nearly all actives have a fitted effect of over 55% in size
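Cell growth measured by CellTiter-Glo luminescence after a minimum 48 h, 37 C compound exposure with 20 nM CPT in Tdp1-knockout DT40 cells stably expressing hTDP1, seeded 400/well; qHTS titration format.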
ELG1 DNA repair: qHTS screen for small molecules that inhibit ELG1-dependent DNA repair in human embryonic kidney (HEK293T) cells expressing luciferase-tagged ELG1; Potency, µM (doses to about 46.1 µM), actives largely listed as inhibitors; HEK293T ELG1-luciferase reporter, luminescence, 16 h; DNA damage induced by 5-fluorouridine; hit rate 2.3% among 330,000; AID 504467, 2011; further: nearly all actives have a fitted effect of over 55% in size
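Reporter activity after DNA damage by 5-fluorouridine is monitored. Compound-treated cells incubate 16 hr at 37 °C, then ONE-Glo is added for 30 min before luminescence reading.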
IL-1B inflam inh: qHTS for Inhibitors of Inflammasome Signaling: IL-1-beta AlphaLISA Primary Screen; activity change, % at 57.5 µM; THP-1 LPS/ATP IL-1B secretion, AlphaLISA, 16 h; active compounds read low; hit rate 4.7% among 360,000; in the data active means activity change below about -50%; inconclusive means mostly about -30% to -49%
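Secreted IL-1B measured by AlphaLISA bead assay after 16 h compound exposure of THP-1 cells; compounds (final up to 57.5 uM) added 1 h before LPS (250 ng/mL) and ATP (1.25 mM) stimulation; lower signal means less secretion.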
HT1080 IDH1KD tx: qHTS for induction of synthetic lethality in tumor cells producing 2HG: qHTS for the HT-1080-IDH1KD cell line. HT-1080 IDH1 knockdown viability, ATP luminescence, 48 h. Potency, µM (doses to about 46.1 µM), hits mostly cytotoxic. hit rate 2% among 360,000. AID 686971, 2013
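Cytotoxicity counter-line: IDH1KD HT-1080, 48 h, CellTiter-Glo. Curves classed by r2, magnitude and activity.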
Of the large screens only hits and unclear results are named; the others gave an inactive call. Sampled rows, rich in hits. Any-hit rate of the full collection: about 19%. Unless noted, the call rests on the fitted dose curve; in most records, active means well fitted curve in the direction sought with a large enough effect; inconclusive means small, poorly fitted or top-dose-only effect, or another doubt; inactive means no such curve, though single readings can be large; an effect the other way counts as inactive or inconclusive.

O=C(CNC(=O)c1ccccc1C(F)(F)F)N/N=C/c1cccs1	ELG1 DNA repair inconclusive
NC(=O)OC[C@@H]1[C@H](NC(=O)/C(=N\OCC(=O)O)c2csc(N)n2)C(=O)N1S(=O)(=O)O	none (no result: HT1080-NT tox, ELG1 DNA repair, IL-1B inflam inh, HT1080 IDH1KD tx)
CC(=O)N(C)c1ccc(NC(=S)Nc2cccc3ccccc23)cc1	TDP1 cell noCPT inconclusive, TDP1 cell CPT 23µM, ELG1 DNA repair inconclusive
CCc1ccc([C@@H]2C[C@H]3[C@@H](CN2S(=O)(=O)c2ccc(C)cc2)C(=O)C[C@@H](c2ccccc2F)N3S(=O)(=O)c2ccc(C)cc2)cc1	TDP1 cell noCPT inconclusive (no result: ELG1 DNA repair)
CC1(C)Cc2c(sc3c2c(=N)n(Cc2ccco2)c(=O)n3Cc2ccccc2)CO1	TDP1 cell noCPT inconclusive, TDP1 cell CPT 18µM, ELG1 DNA repair 12µM
Cc1cc(C)cc(N(CC(=O)NCc2ccco2)S(=O)(=O)c2c(C)noc2C)c1	none
Cc1ccc(-c2nc3ccc(Br)cn3c2CC(C)(C)C)cc1	TDP1 cell noCPT 11.6µM, TDP1 cell CPT inconclusive (no result: ELG1 DNA repair)
O=C(O)COc1ccccc1/C=N/NC(=O)c1cc(-c2ccc(Cl)cc2)nc2ccccc12	TDP1 cell noCPT 6.51µM
O=C(NCC(c1ccc(F)cc1)N1CCOCC1)c1c(F)cccc1F (stereo unspecified)	HT1080-NT tox inconclusive
CC(=O)Nc1ccc(S(=O)(=O)Nc2ccc(Cc3ccncc3)cc2)cc1	HT1080-NT tox inconclusive, TDP1 cell noCPT 9.2µM, TDP1 cell CPT inconclusive
Oc1c(C(c2ccc(Cl)cc2)N2CCCC2)cc(Cl)c2cccnc12 (stereo unspecified)	HT1080-NT tox inconclusive, TDP1 cell noCPT 5.17µM, TDP1 cell CPT 4.11µM, ELG1 DNA repair inconclusive, HT1080 IDH1KD tx inconclusive
Cc1ccc(NN2C(=O)C=C(c3ccccc3)C2=O)cc1	HT1080-NT tox 23µM, TDP1 cell noCPT 7.3µM, TDP1 cell CPT 5.8µM, ELG1 DNA repair inconclusive, HT1080 IDH1KD tx 16µM
CC1=CC(C)[C@@H]2COC(c3ccc(O)cc3)[C@H]1C2C (stereo partly specified)	TDP1 cell noCPT inconclusive, TDP1 cell CPT inconclusive
CC(C)(C)OC(=O)N1CC=C2C(C#N)=C(N)C(C#N)(C#N)C(c3cccs3)C2C1 (stereo unspecified)	TDP1 cell noCPT 23.1µM, TDP1 cell CPT inconclusive
Cn1cnnc1Sc1cc(N2CCN(S(=O)(=O)c3ccc(Cl)c(Cl)c3)CC2)ccc1[N+](=O)[O-]	TDP1 cell noCPT 15µM, TDP1 cell CPT inconclusive
COc1ccc(C2(O)CCN(CC(=O)Nc3nc(-c4ccccc4)cs3)CC2)cc1	HT1080-NT tox inconclusive, TDP1 cell noCPT inconclusive, TDP1 cell CPT inconclusive, ELG1 DNA repair 23µM, IL-1B inflam inh -98, HT1080 IDH1KD tx inconclusive
